# Assay results as given in PubChem BioAssay (NCI).
# About 83,000 compounds went through this panel and 20% of them were active in at least one assay; those are over-represented in the sample as a whole.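 Interpretation: 100, growth as untreated; towards 0, rising growth inhibition; 0, no net growth; 0 to -100, cell death. Compounds scoring below 10 were considered active.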 Calls of active or inactive are those of the source.
# Tested on: A549/ATCC NSCLC
# Assay: NCI-60 one-dose screen, 48 h (100 = growth as untreated, 0 = no growth, -100 = all killed)
# Conditions: 10 µM unless noted
row,Compound,growth
1,CN(C)CCC(=O)C1CC1,103% (inactive)
2,COc1cc(/C=C2\C(=O)N(CCCOc3cc(O)c4c(=O)cc(-c5ccccc5)oc4c3)c3ccccc32)cc(OC)c1O,74.5% (inactive)
3,Cc1c2ccccc2nc2cc3c(cc12)[C@H]1CC[C@]2(C)C(=O)CC[C@H]2[C@@H]1CC3,86.5% (inactive)
4,COc1ccc(C(=O)/C=C/c2ccccc2)cc1S(N)(=O)=O,65.7% (inactive)
5,Cc1ccc(OCCOCCOCCOc2ccc(C)n(O)c2=S)c(=S)n1O,29.9% (inactive)
6,S=c1ccnc[nH]1,98.2% (inactive)
7,O=C(Oc1ccc2c(c1)sc1nc(-c3ccccc3)[nH]c(=O)c12)C(F)(F)F,28.3% (inactive)
8,Cc1cccc(-c2nc(C(C)C)sc2-c2ccnc(NCCCNS(=O)(=O)c3ccc(Cl)cc3)c2)c1,74.8% (inactive)
9,CN(C)CCC(CCN(C)C)(C(=O)O)c1ccccc1,99% (inactive)
10,CC1=C2[C@@H](CC1)[C@]1(C)O[C@@](C3CCNCC3)(C[C@H]1OC(=O)CO)[C@H]2OC(=O)/C=C/c1ccccc1,92.2% (inactive)
11,COc1ccc2c(O)c(/C=C3\N=Nc4ncccc43)oc2c1C[C@@H]1CCNC[C@H]1F,-24.1% (active)
12,CC1(C)CC[C@]2(CO)CC[C@]3(C)[C@](O)([C@H](O)C[C@@H]4[C@@]5(C)CCCNC(C)(C)[C@@H]5CC[C@]43C)[C@@H]2C1,85.2% (inactive)
13,Cc1ccccc1N1CCN(C(=S)c2ccccc2)CC1,87.4% (inactive)
14,C1CCC(N2CN3c4nonc4N4CN(C5CCCCC5)CN5c6nonc6N(C2)C3C45)CC1 (centres undefined),92.4% (inactive)
